Sampled rows, rich in hits. Any-hit rate of the full collection: about 21%.
CHX counter – counter-screen hit for Shiga toxin inhibitors, cycloheximide. cell reporter, cycloheximide protein synthesis inhibition counterscreen. max response, %. 300,000 compounds, 12% hits; in the data active = max response mostly above about 13%, no sharp cut-off; inactive = mostly below about 14%; note: read at 38.3 µM for the half of the compounds with a filed dose; 0% is about no effect
Pf growth 96h – inhibits malaria parasite growth, 96 h. P. falciparum luciferase reporter growth, 96 h. Potency, µM (top dose mostly 28.7 µM), for the others: top-dose activity change, negative = inhibition, actives largely listed as inhibitors. 320,000 compounds, 6.9% hits; active = well fitted inhibition curve with a large enough effect; inconclusive = small, poorly fitted or top-dose-only effect, or another doubt; inactive = no such curve, though single readings can be large or run the other way; note: potency is the fitted concentration of half-maximal effect; % is set by controls: 0 for no effect and ±100 for the full control effect
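Luminescence readout: decreased luciferase signal marks inhibited growth of reporter-expressing P. falciparum in infected red cells (2% hematocrit, 0.05% parasitemia final), exposed to compound two generations (96 h, 37 C, 5% CO2).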
Shiga toxin inh – blocks Shiga toxin action in Vero cells. Vero cells, Shiga toxin protein synthesis inhibition reporter. inhibition, % at 38.7 µM. 290,000 compounds, 9.2% hits. AID 2315; in the data active = inhibition mostly above about 28%, no sharp cut-off; inactive = mostly below about 43%; note: 0% is about no effect
SARS PLpro yeast – inhibitors of SARS-CoV papain-like protease in yeast; 330,000 compounds, 0.19% hits; AID 485353; S. cerevisiae expressing SARS-CoV PLpro, growth rescue; Potency, µM (titrated, usually from 32.9 µM), for the others: at the highest dose activity, positive = growth rescue, most hits filed as activators; note: potency is the fitted concentration of half-maximal effect; 0% is about no effect; nearly all actives have a fitted effect of over 55% in size
Pf growth 48h – P. falciparum growth inhibition at 48 hours (one generation). P. falciparum luciferase growth in erythrocytes, 48 h. Potency, µM (top dose mostly 28.7 µM), for the others: top-dose activity change, negative = inhibition, most hits filed as inhibitors. 310,000 compounds, 5.9% hits. AID 504832; active = well fitted inhibition curve with a large enough effect; inconclusive = small, poorly fitted or top-dose-only effect, or another doubt; inactive = no such curve, though single readings can be large or run the other way; note: potency is the fitted concentration of half-maximal effect; % is set by controls: 0 for no effect and ±100 for the full control effect
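Cell-based growth assay: transgenic P. falciparum expressing firefly luciferase, cultured in red cells within RPMI 1640 containing 0.5% w/v Albumax, 24 mM bicarbonate and gentamycin. A drop in luciferase activity indicates inhibition.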
NS1 function inh – blocks influenza NS1 protein function. Potency, µM (top dose mostly 46.1 µM), for inactives: top-dose activity, positive = more growth. 270,000 compounds, 0.4% hits. AID 2326; note: potency is the fitted concentration of half-maximal effect; actives are rising curves; nearly all actives have a fitted effect of over 50% in size
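S. cerevisiae expressing influenza A NS1, grown in glucose, washed, then diluted 1:100 into pH 6.0 -URA galactose medium with 23 nl compound. Growth recovery read as OD600; NS1-free strain serves as control.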
* hit, by the source's call; u = inconclusive; x = no result shown; [ ] = another dose, or the depositor's remark. Unless noted, calls come from the whole dose curve.

SMILES | CHX counter | Pf growth 96h | Shiga toxin inh | SARS PLpro yeast | Pf growth 48h | NS1 function inh
O=C(NNC(=O)c1ccc(Br)s1)c1ccc(F)c(S(=O)(=O)N2CCOCC2)c1 | x | 10µM* | x | 1% | -12% | x
Cc1cc[n+](CC(=O)N2CCCc3ccccc32)cc1 | -3 | -1% | 12 | 1% | 0% | x
CCOC(=O)C1CCCCN1C(=O)c1oc2c(Cl)cc(C)cc2c1C (centres undefined) | 46* | u | 118* | -9% | 53% | -29%
O=C(CSc1ccc([N+](=O)[O-])cn1)Nc1ccc2c(c1)OCCO2 | 17* | 40% | 34 | 1% | -5% | 5%
O=C(COc1ccc(Cl)cc1)N1CCCCC1 | 34* | x | 52* | -7% | 25% | 4%
COc1ccc(/C=C/C(=O)c2ccccc2)cc1Cn1nnc2ccccc21 | 27* | u | 27* | 12% | u | 18%
CCOC(=O)c1cnc(-n2nc(C)cc2C)nc1Nc1ccc(C)cc1 | 8 | u | 6 | 3% | u | 16%
CN(C)c1ccc(NC2=C(Cl)C(=O)c3ccccc3C2=O)cc1 | 51* | 18% | 69* | 0% | 134% | 15%
CC(NC(=O)c1cc(-c2ccncc2)nc2ccc(Cl)cc12)C1CCCO1 (centres undefined) | 13* | -22% | 38* | 1% | u | -54%
COc1ccccc1NC(=O)COC(=O)CCC(=O)c1cccs1 | x | u | x | -1% | 5% | x
Clc1ccc2c(c1)C(c1ccccc1Cl)=NCc1nnc(N3CCN(CCOc4ccccc4)CC3)n1-2 | -6 | 9.3µM* | -12 | -4% | u | -56%
O=C(Nc1nccs1)c1cc([N+](=O)[O-])ccc1Cl | 3 | 30% | -4 | -8% | u | 9%
Cc1ccccc1/C=C/C(=O)NCC(=O)N1CCC(N(C)C2CCCCC2C)CC1 (centres undefined) | -4 | u | -12 | -2% | 6% | x
NC(=O)C1=NOC(CNc2ncc(C(F)(F)F)cc2Cl)C1 (centres undefined) | 36* | 66% | 87* | 1% | x | 6%
CN(C)c1ccc(C2N([C@H](C#N)c3ccc(N(C)C)cc3)CCCN2[C@@H](C#N)c2ccc(N(C)C)cc2)cc1 (some centres undefined) | x | x | x | x | x | -11%
CCOC(=O)C1CN(S(=O)(=O)c2cccc(C(F)(F)F)c2)c2cc(CC(=O)OC)ccc2O1 (centres undefined) | 9 | 55% | -3 | 11% | 0% | -51%
COc1cc(N)ccc1-c1cc2ccccc2oc1=O | 10 | u | 27 | 3% | 59% | 25%
O=C(Nc1c2c(nn1-c1ccccc1)CS(=O)(=O)C2)c1cccs1 | 2 | 20% | -6 | 19% | 23% | 9%
CCCCc1nc(N2CCN(C(=O)c3ccco3)CC2)c(C#N)c2c1CCCC2 | 21* | u | 63* | -8% | 9.3µM* | -33%
Cn1cccc1Cc1nnc(SCC(=O)N2CCCc3ccccc32)n1-c1ccc(F)cc1 | -3 | 8.3µM* | -9 | -3% | u | -21%
COc1ccc(NC(=O)CN(c2ccccc2F)S(=O)(=O)c2ccc(C)cc2)c(OC)c1 | -1 | 1% | -8 | 0% | u | 6%
CCC(=O)c1cn(CC(=O)Nc2ccc(OC)cc2)c2ccccc12 | -4 | 3% | -4 | 1% | 26% | 8%
Nc1c2c(nc3sc4c(c13)CCCCC4)CCCC2 | 62* | 18% | 137* | -64% | u | -47%
CCCNC(=S)N(Cc1ccccc1)Cc1nc2ccccc2c(=O)[nH]1 | -1 | u | -11 | 7% | -12% | -4%
FC(F)(F)c1nc2ccccc2nc1N/N=C/c1c(Cl)cccc1Cl | -2 | -8% | -7 | -1% | 9.3µM* | 2%
SMILES | CHX counter | Pf growth 96h | Shiga toxin inh | SARS PLpro yeast | Pf growth 48h | NS1 function inh
COc1cc(C(=O)Nc2ccc3c(c2)nc(C)n3C)cc(OC)c1OC | 12 | 10% | 12 | 3% | 59% | 25%
Nc1ccc(C(=O)Nc2ccc3nc(-c4ccncc4)[nH]c3c2)cc1 | -3 | 18% | -20 | 0% | u | 8%
COc1ccc(-c2[nH]ncc2CN2CCCO2)cc1F | -2 | 9% | 27 | 1% | 4% | -2%
CCOc1ccc2c(c1)C(=NNC(=O)c1ccncc1)c1cc(OCC)ccc1-2 | 7 | 2.1µM* | -23 | -13% | 9.3µM* | -1%
CCCC[n+]1ccn(-c2nc3ccccc3nc2[N-]S(=O)(=O)c2ccc(Cl)cc2)c1 | -2 | -24% | 20 | -3% | -16% | 8%
CC1CCCCN1C(=O)c1c([N+](=O)[O-])cnn1C (centres undefined) | -4 | 7% | -8 | -5% | 5% | 8%
COc1cc(OC)cc(C(=O)c2c(C)c(C#N)c3ccccn23)c1 | 9 | u | -7 | 0% | 8.3µM* | -2%
Cc1ccc2c(c1)[nH]c1c(=O)n(CCC3=CCCCC3)cnc12 | 12 | 104% | -8 | 2% | 30% | -3%
CCOc1cc(/C=C2\C(=O)N(CCc3ccc(OC)c(OC)c3)C(C)=C2C(=O)OC)ccc1O | 2 | u | -3 | 3% | 12µM* | 22%
COc1cc(NC(=S)N2CCN(c3ccccn3)CC2)cc(OC)c1OC | -3 | -23%[5.75 µM] | -1 | 1% | 1% | -3%
Cc1ccc2nc(Nc3nc(C)cc(-c4ccccc4)n3)[nH]c(=O)c2c1 | -1 | 6.6µM* | -17 | 1% | 3.3µM* | 4%
O=C(N/N=C/c1cc(Cl)cc([N+](=O)[O-])c1O)c1ccccc1NS(=O)(=O)c1cccs1 | -3 | 86% | -7 | 4% | 62% | 3%
COc1ccc2[nH]cc(CCN=C3SCC(=O)N3C)c2c1 | 16 | 12µM* | 36 | 6% | x | 5%
CCc1noc(C)c1C(=O)N1CC(C)SC1=Nc1ccc(Cl)cc1 (centres undefined) | x | 13µM* | x | -4% | 10µM* | x
CCn1c(CSc2nc3ccccc3s2)nc2ccccc21 | 22 | u | 21 | -37% | u | -135%
CC(C)Oc1ccc(OCCSc2nc3ccccc3n2CC(=O)O)cc1 | -2 | -10% | x | 3% | -23% | 1%
COc1ccccc1NS(=O)(=O)c1cc(NC(=O)c2cccc(S(=O)(=O)N(C)C)c2)ccc1N1CCOCC1 | x | 1.5µM* | x | 1% | 2.3µM* | x
COc1ccc(OC)c(-c2csc(NC(=O)C3COc4ccccc4O3)n2)c1 (centres undefined) | -3 | 9% | -8 | -3% | 0% | x
O=C(Nc1ccc2oc(-c3ccccc3)nc2c1)c1cccs1 | 55* | 48% | 67* | -31% | 118% | -14%
COc1ccc(C(=O)Nc2cccc(OC)c2)cc1 | 58* | 12% | 91* | -13% | x | -50%
O=C1c2ccc3c4c(ccc(c24)C(=O)N1CCCCO)C(=O)N(CCCCO)C3=O | 34* | -4% | 72* | 8% | 0.74µM* | x
